In ChEMBL document CHEMBL4888484, “Replenishing the malaria drug discovery pipeline: Screening and hit evaluation of the MMV Hit Generation Library 1 (HGL1) against asexual blood stage Plasmodium falciparum ,using a nano luciferase reporter read-out” (2022):
Hit rate of the full screen: of about 150,000 compounds, about 540 (0.36%) showed an effect of 50% or more. This excerpt belongs to a sample that is enriched for strong results.

Each compound was assayed on Plasmodium falciparum (assay: Primary screen in NF54 nanoGlo assay, in single point, at 2uM, 72h; a lower Z score goes with more inhibition). Conditions: timepoint 72 hour.
Type: functional, Erythrocyte

SMILES | % Inhibition [%] | Z score
COc1cccc(-c2nc(C)c(C(=O)Nc3nc(C(C)C)n[nH]3)s2)c1 | 68 | -7.28
C[n+]1cnc(-c2ccccc2)cc1-c1ccccc1 | 1 | -0.07
CCc1ccc(C2=C(C)C(N3CCC(C(=O)NC)CC3)=NS2(=O)=O)cc1 | -2 | 0.29
COc1ccc(-c2nnc(-c3nc(NCc4ccc5c(c4)OCO5)c4ccccc4n3)o2)cc1 | -7 | 1.27
CCOc1cc(Cl)ccc1C(=O)NC1CCN(C[C@H]2CCOC2)CC1 | 38 | -0.42
Clc1cnn(CCN2CCc3onc(-c4cccc5ccccc45)c3C2)c1 | -5 | 0.7
CN1CCC(N(C)CC(NCC2CCC=CO2)c2ccccc2)CC1 (centres undefined) | -4 | 0.49
COc1ccc(Cc2n[nH]c3c2CN(Cc2nccs2)CC3)cc1OC | 6 | -0.85
Cn1ccc(NS(=O)(=O)c2cccc3c2N=S=N3)n1 | -1 | 0.06
COC1CCCCC1NC(=O)Nc1cccc(-c2ncc(C)o2)c1 (centres undefined) | -3 | 0.66
COCCN(CCOC)C[C@H](O)Cn1c(-c2ccccc2)c(-c2ccccc2)c2cc(C)ccc21 | 0 | 0.06
O=C(c1ccc2c(c1)OCO2)N1CCn2c1nc1ccccc12 | 72 | -0.31
O=c1c2cnc(N3CCc4ccccc4C3)nc2ccn1-c1ccc(Cl)c(Cl)c1 | -8 | 1.01
C[N+]12CCCCC1C(OC(=O)C1(c3ccccc3)CCCC1)CCC2 (centres undefined) | 63 | -6.6
Cc1cc(C(=O)NC2(c3ncccn3)CCOCC2)c(C)s1 | -4 | 0.7
CC(C)(C)c1cc(CN2CCC3(CC2)[C@H](O)C[C@@H]3O)n[nH]1 | -1 | 0.15
CN(C)C1(CNc2ncc(F)cn2)CCCC1 | -3 | 0.48
Cc1cccc(-c2noc(N3CCOCC3)c2CN(C(=O)CC(C)C)C2CC2)c1 | -12 | 1.29
O=C(Cc1ccc(N(Cc2cccc(F)c2)C(=O)c2cccc(F)c2)cc1)NCCN1CCCCC1 | 57 | -2.67
COc1ccc(Cl)cc1N(Cc1ccccc1)Cc1ccccc1 | -2 | 0.32
Cc1noc(C)c1N(C)C(=O)Nc1cccnc1 | -2 | 0.36
CC(=O)c1ccccc1C(=O)NCCCc1ncc[nH]1 | -9 | 1.13
CN(Cc1cn(C)nn1)CC1CCOCC1 | -11 | 2.06
O=C(ON1C(=O)CCC1=O)c1cc2ccccc2[nH]1 | 61 | -0.88
CN1CCC(Oc2cc(NC(=O)c3cscn3)ccn2)CC1 | -16 | 1.85
CCC1CCC(C(=O)NCC(=O)N2CCn3cncc3C2)CC1 (centres undefined) | -22 | 2.8

SMILES | % Inhibition [%] | Z score
CCN(C(=O)c1nn(C)c2ccc(C)cc12)[C@H]1COC[C@@H]1O | 5 | -1
CN(C)c1nc2cc(NC(=O)Cc3noc4ccccc34)ccc2o1 | -15 | 2.38
COc1ccc(NC(=O)c2ccc3nn(CC(=O)Nc4ccc(F)cc4)c(=O)n3c2)cc1 | -26 | 2.29
Cc1ccn2c(CN3CCN([C@H]4CCN(Cc5ccccc5)C4)CC3)c(C)nc2c1 | 57 | -7.67
COc1ccc(CC(=O)Nc2cc(C3CC3)nn2-c2nc(C)cc(=O)[nH]2)cc1 | 0 | -0.01
O=C(C1CCC(C2CC2)N1)N1CCC2(CCc3ccccc3C2=O)CC1 (centres undefined) | 1 | -0.19
COc1ccc(-c2c(-c3ccc(C)c(C)c3)[nH]c3c2c(=O)[nH]c(=O)n3C)cc1 | -4 | 0.68
CCN1CCCCc2cc(C(=O)N[C@H]3CCS(=O)(=O)C3)sc21 | -2 | 0.2
c1ccc(-c2noc(C3CCN(c4ccc5nncn5n4)CC3)n2)nc1 | -18 | 2.08
O=C(NC1=NN2C(=NC(c3ccccc3)=C[C@H]2c2ccc(F)cc2)N1)c1ccccc1 | -11 | 1.69
O=C(Nc1cccc2cccnc12)c1cscn1 | 9 | -1.21
CCCOc1ccc(C2C3C(=O)N(c4cccc5ccccc45)C(=O)C3ON2c2ccccc2)cc1OC (centres undefined) | -14 | 1.48
COCCN(Cc1cc2ccc(Cl)cc2nc1N1CCC[C@H](CO)C1)C(=O)c1sccc1C | 2 | -0.41
CC1=NO[C@H](C(=O)NCC2(Cn3ccnc3C)CC2)C1 | -4 | 0.75
O=C(c1cnc2ccsc2c1)N1CC2(CCCCC2)C1 | -15 | 2.61
Cc1nn(C(C)(C)C)c2nc(C3CC3)cc(C(=O)N(C)c3ccccc3)c12 | 55 | -8.04
CC(C)[C@@H](C(=O)NCc1cccc(C(F)(F)F)c1)N1CCCS1(=O)=O | -4 | 0.83
CCOC(=O)c1n[nH]cc1CNCc1cccnc1N(C)C | 4 | -0.61
CNc1nc(NCc2ccccc2)nc2ccccc12 | 81 | -8.4
COc1ccccc1C(=O)NC1=NN2C(=NC(c3ccc(Cl)cc3)=C[C@H]2c2ccc(Cl)cc2)N1 | 97 | -10.07
COc1ccc(-c2c(-c3ccc(Cl)cc3)[nH]c3c2c(=O)[nH]c(=O)n3C)cc1 | -5 | 0.54
CC1CCN(Cn2c(=S)sc3ccccc32)CC1 | -4 | 0.63
Cc1ccnc([C@@H](NC(=O)c2c[nH]c3cc(C)nn3c2=O)C2CC2)c1 | -2 | 0.39
CCCc1nc2ncnn2c(O)c1NC(=O)Nc1ccccc1Br | 2 | -0.44
CCNc1nc(C)cc(Nc2ccc(NC(=O)c3cc(C)ccc3C)cc2)n1 | 97 | -9.09
Cc1cccn(CC(=O)N2CCC(=O)[C@@H](C)C2)c1=O | 2 | -0.36
